From the supplement of paper PMC8728848
Only a selection was taken, and the strongest signals are over-represented in it overall.

What was measured:
Assay in all cases: glycan array binding signal (z-score within array); higher = stronger binding
Conditions in all cases: glycan notation: IUPAC condensed, linker removed
[1] = molecular target: Gal(b1-4)GlcNAc(b1-3)Gal(b1-4)GlcNAc(b1-3)[Gal(b1-4)GlcNAc(b1-3)Gal(b1-4)GlcNAc(b1-6)]GalNAc
How it was run: (§1)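 The binding signal is a Z-score computed within each array and averaged over linkers. Arrays of the same protein sequence at different concentrations or buffers were also averaged together. Data originate from 3228 arrays in the Consortium for Functional Glycomics database, kept only where the protein sequence was available.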

[2] = molecular target: Gal(b1-4)GlcNAc(b1-3)GalNAc
How it was run: as §1

Gal3S(b1-4)Glc6S = molecular target: Gal3S(b1-4)Glc6S
How it was run: as §1

[3] = molecular target: Gal3S(b1-4)[Fuc(a1-3)]Glc
How it was run: as §1

Gal4S(b1-4)GlcNAc = molecular target: Gal4S(b1-4)GlcNAc
How it was run: as §1

Gal6S(b1-4)GlcNAc = molecular target: Gal6S(b1-4)GlcNAc
How it was run: as §1

[4] = molecular target: GalNAc(b1-3)Gal(a1-6)Gal(b1-4)Glc
How it was run: as §1

GalNAc(b1-4)GlcNAc6S = molecular target: GalNAc(b1-4)GlcNAc6S
How it was run: as §1

GalNAc6S(b1-4)GlcNAc = molecular target: GalNAc6S(b1-4)GlcNAc
How it was run: as §1

Glc(a1-4)Glc = molecular target: Glc(a1-4)Glc
How it was run: as §1

Glc(b1-4)Glc = molecular target: Glc(b1-4)Glc
How it was run: as §1

[5] = molecular target: GlcNAc(b1-3)Gal(b1-4)GlcNAc(b1-3)Gal(b1-4)GlcNAc(b1-3)Gal(b1-4)GlcNAc(b1-2)Man(a1-3)[GlcNAc(b1-3)Gal(b1-4)GlcNAc(b1-3)Gal(b1-4)GlcNAc(b1-3)Gal(b1-4)GlcNAc(b1-2)Man(a1-6)]Man(b1-4)GlcNAc(b1-4)[Fuc(a1-6)]GlcNAc
How it was run: as §1

GlcNAc(b1-4)GlcNAc = molecular target: GlcNAc(b1-4)GlcNAc
How it was run: as §1

Kdn(a2-3)Gal(b1-3)GlcNAc = molecular target: Kdn(a2-3)Gal(b1-3)GlcNAc
How it was run: as §1

[6] = molecular target: Man(a1-2)Man(a1-3)[Man(a1-2)Man(a1-6)]Man(a1-6)[Man(a1-2)Man(a1-2)Man(a1-3)]Man(b1-4)GlcNAc(b1-4)GlcNAc
How it was run: as §1

[7] = molecular target: Man(a1-3)[Man(a1-6)]Man(b1-4)GlcNAc(b1-4)[Fuc(a1-6)]GlcNAc
How it was run: as §1

[8] = molecular target: Neu5Ac(a2-3)Gal(b1-3)]Neu5Ac(a2-3)Gal(b1-4)]GlcNAc
How it was run: as §1

[9] = molecular target: Neu5Ac(a2-3)Gal(b1-4)GlcNAc(b1-3)Gal(b1-4)GlcNAc(b1-3)Gal(b1-4)GlcNAc(b1-2)Man(a1-3)[Neu5Ac(a2-3)Gal(b1-4)GlcNAc(b1-3)Gal(b1-4)GlcNAc(b1-3)Gal(b1-4)GlcNAc(b1-2)Man(a1-6)]GalNAc
How it was run: as §1

[10] = molecular target: Neu5Ac(a2-3)Gal(b1-4)GlcNAc(b1-3)GalNAc
How it was run: as §1

[11] = molecular target: Neu5Ac(a2-3)Gal(b1-4)[Fuc(a1-3)]GlcNAc(b1-3)GalNAc
How it was run: as §1

[12] = molecular target: Neu5Ac(a2-6)Gal(b1-3)GlcNAc(b1-3)[Gal(b1-4)GlcNAc(b1-6)]Gal(b1-4)Glc
How it was run: as §1

[13] = molecular target: Neu5Ac(a2-6)Gal(b1-4)GlcNAc(b1-2)Man(a1-3)[GlcNAc(b1-2)Man(b1-4)GlcNAc(b1-2)Man(a1-6)]Man(b1-4)GlcNAc(b1-4)GlcNAc
How it was run: as §1

[14] = molecular target: Neu5Ac(a2-6)Gal(b1-4)GlcNAc(b1-2)Man(a1-3)[GlcNAc(b1-4)][Neu5Ac(a2-6)Gal(b1-4)GlcNAc(b1-2)Man(a1-6)]Man(b1-4)GlcNAc(b1-4)GlcNAc
How it was run: as §1

[15] = molecular target: Neu5Ac(a2-6)Gal(b1-4)GlcNAc(b1-6)[Gal(b1-3)]GalNAc
How it was run: as §1

[16] = molecular target: Neu5Ac(a2-6)GalNAc(b1-4)GlcNAc6S
How it was run: as §1

[17] = molecular target: Neu5Ac(a2-8)Neu5Ac(a2-3)Gal(b1-4)GlcNAc
How it was run: as §1

[18] = molecular target: Neu5Ac(a2-8)Neu5Gc(a2-3)Gal(b1-4)GlcNAc
How it was run: as §1

B1: LlpA1 (Pseudomonas fluorescens), Q4KHC3 (protein)
chain: MGSSHHHHHHSSGLVPRGSHMAWIRYDFTDNGSSVLPARYYMAPNQYLQSPNKRFKLLFQADGNLALYDGAQLAWVADQNTPFTNVSKGNKKDPMMVFMNYGFVLDDPLRGRIWSTTPSDPTMGSREDASLRAFTQVQDDGNIVTVDTIPHWYAPNGRVFTPAVGAAMIIGGTTELVPGQFYSAGEHSLVFQGDGNLVVYGPNSSVIWATYTQNKGGVRCVMQEDGNLVIYAANNGVVWQSGTGGHPGATIRLQANGSFTIVTERPVWARFGYTPTIKPPRVFYPDHKWKTGSYTWNNVF
[1]
  glycan array binding signal (z-score): 2.36
[2]
  glycan array binding signal (z-score): -0.927
Gal3S(b1-4)Glc6S
  glycan array binding signal (z-score): -0.494
[3]
  glycan array binding signal (z-score): -0.518
Gal4S(b1-4)GlcNAc
  glycan array binding signal (z-score): 0.315
Gal6S(b1-4)GlcNAc
  glycan array binding signal (z-score): 0.079
[4]
  glycan array binding signal (z-score): 0.158
GalNAc(b1-4)GlcNAc6S
  glycan array binding signal (z-score): 1.64
GalNAc6S(b1-4)GlcNAc
  glycan array binding signal (z-score): 1.35
Glc(a1-4)Glc
  glycan array binding signal (z-score): 0.211
Glc(b1-4)Glc
  glycan array binding signal (z-score): -1.02
[5]
  glycan array binding signal (z-score): 1.27
GlcNAc(b1-4)GlcNAc
  glycan array binding signal (z-score): 0.141
Kdn(a2-3)Gal(b1-3)GlcNAc
  glycan array binding signal (z-score): -0.948
[6]
  glycan array binding signal (z-score): 0.448
[7]
  glycan array binding signal (z-score): -0.367
[8]
  glycan array binding signal (z-score): 0.082
[9]
  glycan array binding signal (z-score): 2.75
[10]
  glycan array binding signal (z-score): -0.31
[11]
  glycan array binding signal (z-score): 0.206
[12]
  glycan array binding signal (z-score): -0.201
[13]
  glycan array binding signal (z-score): 2.45
[14]
  glycan array binding signal (z-score): -0.209
[15]
  glycan array binding signal (z-score): 0.228
[16]
  glycan array binding signal (z-score): -0.028
[17]
  glycan array binding signal (z-score): -0.552
[18]
  glycan array binding signal (z-score): 8.89
